27 molecules from PubChem BioAssay (NCATS) can be followed below.

Where “and” joins values, the source holds several entries; their conditions need not be identical. Identical values can stand only once. Inconclusive results are not listed. Where a structure was tested more than once in an assay, its records may differ in their call. Calls of active or inactive are those of the source. The call rests on the fitted dose curve; in most records, active means well fitted curve in the direction sought with a large enough effect; inconclusive means small, poorly fitted or top-dose-only effect, or another doubt; inactive means no such curve, though single readings can be large; an effect the other way counts as inactive or inconclusive.

A short description of assay [1]: Viability qHTS for spleen associated tyrosine kinase inhibitor (SYKi) naive MV4-11 cells (AID 1963823). Further: nearly all actives have a fitted effect of over 40% in size. In outline:
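Read-out: CellTiter-Glo luminescence. Exposure: 72 hr, 37 C, 5% CO2, 95% humidity. Cells: MV4-11 without SYK inhibitor history, 500/well, qHTS format.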

Assay [2] is described as follows: Quantitative highthroughput screen to assess conditional lethalithy of NOMO1 cells grown in RPMI1640 with untreated serum (RPMI+s) (AID 1963876). Further: nearly all actives have a fitted effect of over 35% in size. In outline: (§1)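 Each medium arm—HPLM with 10% dialyzed FBS, or RPMI1640 with 5 mM glucose and 10% untreated or dialyzed FBS—was screened against an 11-point, 3-fold compound titration for 48 h at 37 °C, with CellTiter-Glo luminescence as endpoint.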

Assay [3] is described as follows: Viability qHTS for spleen associated tyrosine kinase inhibitor (SYKi) drug resistant MV4-11 cells (AID 1963824). Further: nearly all actives have a fitted effect of over 35% in size. In outline: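 SYK-inhibitor-resistant MV4-11 AML cells were seeded at 500 per well onto compound and cultured 72 hours (37 °C, 5% CO2). CellTiter-Glo was then added, and after 10 min at room temperature, luminescence gave viability.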
In general terms: qHTS replaces the single test concentration by a dilution series.

The nature of assay [4]: Cellular viability qHTS for adrenocortical cancer (ACC) cell line NCI-H295R (AID 1963990). Further: nearly all actives have a fitted effect of over 60% in size. In outline: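 IC50 and maximal efficacy derive from four-parameter logistic modelling of titration curves, with reads scaled between DMSO-only wells (0%) and doxorubicin hydrochloride (100% inhibition). Compounds spanned up to 46 uM over 48 h.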
Assay [5] in a line: Quantitative highthroughput screen to assess conditional lethalithy of NOMO1 cells grown in RPMI1640 with dialyzed fetal bovine serum (RPMI+ds) (AID 1963877). Further: nearly all actives have a fitted effect of over 30% in size. On Viability: series mostly up to about 46 µM. In outline: as §1
Assay [6] in a line: Quantitative highthroughput screen to assess conditional lethalithy of NOMO1 cells grown in Human Plasma-Like Medium with dialyzed fetal bovine serum (HPLM+ds) (AID 1963878). Further: nearly all actives have a fitted effect of over 35% in size. In outline:
as §1

A short description of assay [7]: Quantitative highthroughput screen to assess conditional lethalithy of P12 Ichikawa cells grown in Human Plasma-Like Medium with dialyzed fetal bovine serum (HPLM+ds) (AID 1963879). Further: nearly all actives have a fitted effect of over 35% in size. On Viability: series mostly up to about 46 µM. Particulars: Potency: viability. In outline:
as §1

Assay [8] in a line: Quantitative highthroughput screen to assess conditional lethalithy of P12 Ichikawa cells grown in RPMI1640 with dialyzed fetal bovine serum (RPMI+ds) (AID 1963880). Further: nearly all actives have a fitted effect of over 35% in size. Particulars: Potency: P12-Ichikawa viability. In outline: as §1
Assay [9] can be described thus: Quantitative highthroughput screen to assess conditional lethalithy of P12 Ichikawa cells grown in RPMI1640 with untreated serum (RPMI+s) (AID 1963881). Further: nearly all actives have a fitted effect of over 35% in size. On Viability: series mostly up to about 46 µM. The following applies: Potency: viability. In outline:
as §1

Assay [10] is described as follows: Quantitative highthroughput screen to assess conditional lethalithy of SEM cells grown in Human Plasma-Like Medium with dialyzed fetal bovine serum (HPLM+ds) (AID 1963882). Further: nearly all actives have a fitted effect of over 35% in size. On Viability: series mostly up to about 46 µM. In outline: as §1
The nature of assay [11]: Quantitative highthroughput screen to assess conditional lethalithy of SEM cells grown in RPMI1640 with unreated serum (RPMI+s) (AID 1963883). Further: nearly all actives have a fitted effect of over 35% in size. In outline:
as §1

Assay [12] can be described thus: Quantitative highthroughput screen to assess conditional lethalithy of SEM cells grown in RPMI1640 with dialyzed fetal bovine serum (RPMI+ds) (AID 1963884). Further: nearly all actives have a fitted effect of over 35% in size. On Viability: series mostly up to about 46 µM. In outline: as §1
Potency means the concentration at half of the fitted maximal effect.

For `CN1CCN(c2cccc(Nc3nc4c(-c5ccc(S(C)(=O)=O)cc5)cccn4n3)c2)CC1`, the Potency in [1] is 146 nM (active) and 132 nM (active). The Potency result in assay [2] is “inactive”.

With `CN(C)C/C=C/C(=O)Nc1cc2c(Nc3ccc(F)c(Cl)c3)ncnc2cc1O[C@H]1CCOC1`, the Potency in assay [1] was 1.48 µM (active); in [3] it was 1.86 µM (active); in assay [4] it was 7.08 µM (active).

In the case of `COCCn1c2c([n+](Cc3cnccn3)c1C)C(=O)c1ccccc1C2=O`, the Potency is 0.0093 µM (active) in assay [1]; 132 nM (active) in [2]; 105 nM (active) in [5]; 66.2 nM (active) in [6]; 235 nM (active) in assay [7]; 187 nM (active) in assay [8]. The Potency was 166 nM (active) in assay [9], 16.6 nM (active) in [10], 66.2 nM (active) in assay [11] and 41.8 nM (active) in assay [12].

`COc1cc(OC)cc(N(CCNC(C)C)c2ccc3ncc(-c4cnn(C)c4)nc3c2)c1`: the Potency was 5.25 µM (active) in assay [1], 4.11 µM (active) in assay [3] and 22.4 µM (active) in assay [4].

Take `COC1CCN(C(=O)c2cc(Cc3n[nH]c(=O)c4ccccc34)ccc2F)CC1`: the Potency is 18.6 µM (active) in [1] and 14.8 µM (active) in assay [3]. In assay [4], the Potency entry was “inactive”.

As to `C=C1C(=O)O[C@@H]2[C@H]3C(C)=CC[C@@]34O[C@@]4(C)CC[C@@H]12`, the Potency in assay [1] was 3.32 µM (active); in assay [3], 1.48 µM (active); in [4], 17.8 µM (active).

Consider `CC(=O)C1CCC2C3CCC4=CC(=O)CCC4(C)C3CCC12C` (centres undefined), for which the Potency in assay [1] is 16.6 µM (active); in assay [3] it was 9.34 µM (active). In addition, the Potency result in [4] was “inactive”.

Consider `COC1(c2sc3c(N4CCOCC4)nc(-c4cnc(N)nc4)nc3c2C)COC1`, for which the Potency in assay [1] was 0.231 µM (active); in [3] it was 0.411 µM (active); in assay [4], 0.501 µM (active).

For the molecule `Cc1nc2ccc(-n3ncc(C(=O)c4cc5ccccc5[nH]4)c3N)cc2[nH]1`, the Potency in [1] is 2.59 µM (active); in assay [3], 2.59 µM (active) and 4.68 µM (active). Further, the Potency result in assay [4] is “inactive”.

Take `COC(=O)[C@H]1[C@@H](O)[C@@]2(O)c3c(OC)cc(O[C@@H]4O[C@@H]([C@@H](O)CO)CO[C@H]4OC)cc3O[C@@]2(c2ccc(OC)cc2)[C@@H]1c1ccccc1`: the Potency in [1] is 2.35 µM (active); in assay [3], 1.66 µM (active). Besides, the Potency entry in [4] was “inactive”.

Turning to `Cc1cc(=O)[nH]c(=S)[nH]1`, the Potency result in assay [1], in assay [3] and in assay [4] was “inactive” each time.

In the case of `NC(=O)N/N=C/c1ccc([N+](=O)[O-])o1`, the Potency in assay [1] is 27.3 µM (active) and inactive; in assay [3], 21.7 µM (active); in [4] it was 8.91 µM (active).

Turning to `CC[C@]12CCCN3CCc4c(n(c5ccccc45)[C@@](O)(C(=O)OC)C1)[C@@H]32`, the Potency entry in assay [1], in [3] and in assay [4] was “inactive” in each case.

For the molecule `COc1c(C)c2c(c(O)c1C/C=C(\C)CCC(=O)OCCN1CCOCC1)C(=O)OC2`, the Potency in [1] was 1.5 µM (active) and 332 nM (active); in assay [3] it was 1.19 µM (active) and 833 nM (active); in assay [4], 1.26 µM (active).

As to `C[C@H](NC(=O)/C(C#N)=C/c1cccc(Br)n1)c1ccccc1`, the Potency is 3.72 µM (active) in assay [1], 2.95 µM (active) in assay [3] and 28.2 µM (active) in assay [4].

With `Oc1ccc(O)cc1`, the results for the Potency in [1] and in assay [3] were 11.9 µM (active) and 13.3 µM (active), respectively. In addition, the Potency result in [4] is “inactive”.

Take `Cn1cc(C2=C(c3cn(C)c4cc([N+](=O)[O-])ccc34)C(=O)NC2=O)c2ccccc21`: the Potency in assay [1] was 0.296 µM (active); in [3] it was 0.372 µM (active); in assay [4] it was 0.178 µM (active).

For the molecule `O=C(O)CCCc1ccccc1`, the Potency entry in [1], in assay [3] and in assay [4] was “inactive” in each case.

On to `NCC1CCC(C(=O)O)CC1` (centres undefined), for which the Potency entry in assay [1], in [3] and in assay [4] was “inactive” throughout.

As for `CNCC[C@H](Oc1cccc2ccccc12)c1cccs1`, the Potency was 18.8 µM (active) in assay [1], 26.6 µM (active) in assay [3] and 18.4 µM (active) in assay [4].

`N[C@H](C(=O)O)c1ccc(O)cc1`: the Potency entry in assay [1], in assay [3] and in assay [4] was “inactive” each time.

Regarding `CCOC(=O)[C@H](CCc1ccccc1)N[C@@H](C)C(=O)N(CC(=O)O)C1Cc2ccccc2C1`, the Potency result in assay [1], in assay [3] and in assay [4] was “inactive” each time.

Turning to `COc1ccc(C2Sc3ccccc3N(CCN(C)C)C(=O)C2OC(C)=O)cc1` (centres undefined), the Potency entry in [1], in assay [2], in assay [5], in assay [6], in assay [7] and in [8] was “inactive” in each case. The Potency entry in assay [9], in assay [10], in [11] and in [12] was “inactive” each time.

On to `NS(=O)(=O)OC[C@@H]1C[C@@H](n2ccc3c(N[C@H]4CCc5ccccc54)ncnc32)C[C@@H]1O`, for which the Potency in [1] was 103 nM (active) and 164 nM (active); in assay [3], 73.1 nM (active) and 82 nM (active) and 74.2 nM (active); in [4], 0.708 µM (active).

As for `CSc1ccc(C(=O)/C=C/c2cc(C)c(OC(C)(C)C(=O)O)c(C)c2)cc1`, the Potency is 3.03 µM (active) in assay [1], 4.28 µM (active) in assay [3] and 39.8 µM (active) in [4].

As to `c1ccc(-c2cc(CCC3CCNCC3)c3ccccc3n2)cc1`, the Potency in assay [1] is 7.42 µM (active); in [3], 6.61 µM (active); in assay [4], 15.8 µM (active).

In the case of `CCC1NC(=O)c2cc(S(N)(=O)=O)c(Cl)cc2N1` (centres undefined), the Potency entry in assay [1], in assay [3] and in assay [4] was “inactive” each time.
